# From PubChem BioAssay (Tox21)
# Values without a mark were called inactive. Records with an inconclusive call do not appear. Where a call stands in place of a potency, no number is given. Active and inactive are the calls of the source. Unless noted, calls follow the shape of the full dose curve.
# Tests used:
# [1] = target: Androgen receptor (Homo sapiens) (UniProt P10275); assay: qHTS assay to identify small molecule agonists of the androgen receptor (AR) signaling pathway in the presence of an antagonist (AID 1259381); also: nearly all actives have a fitted effect of over 15% in size
# Procedure, shortened: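 Agonist-mode confirmation screen: human MDA-kb2 cells stably expressing luciferase under an MMTV promoter bearing AR and GR response elements, co-treated with 3.0uM nilutamide (final). Luminescence measured after 16hr compound incubation.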
# [2] = qHTS assay to identify small molecule antagonists of the estrogen receptor beta (ER-beta) signaling pathway - cell viability counter screen (AID 1259382; active = well fitted curve in the direction sought with a large enough effect in the repeat runs; an effect the other way counts as inactive or inconclusive; also: nearly all actives have a fitted effect of over 55% in size; also: potency is read from the fitted curve at half-maximal effect;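 as to activity change, negative = cytotoxicity: HEK293T cells carrying ER-beta-UAS-bla reporter stimulated with estradiol; series mostly up to about 92 µM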)
# Procedure, shortened: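 Cytotoxicity counter screen multiplexed with the beta-lactamase antagonist assay: GripTite HEK293T ER-beta-bla cells were treated 16 hr with test chemicals in the presence of 1nM 17-beta-estradiol, and viability was measured by CellTiter-Glo.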
# [3] = target: Estrogen receptor (Homo sapiens) (UniProt P03372); assay: qHTS assay to identify small molecule agonists of the estrogen receptor alpha (ER-alpha) signaling pathway in the presence of an antagonist (AID 1259383); also: top concentration of the series differs between compounds; nearly all actives have a fitted effect of over 15% in size
# Procedure, shortened: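 Agonist-mode confirmation in the presence of the ER antagonist ICI-182,780 at 10.0nM final. Breast-derived VM7Luc4E2 reporter cells were exposed to compounds for 22hr, and ERE-driven luciferase was quantified by luminescence.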
# [4] = qHTS assay to identify small molecule agonists or antagonists of the thyroid stimulating hormone receptor (TSHR) signaling pathway - wild type cell line counter screen (AID 1259384); also: potency is read from the fitted curve at half-maximal effect
# Procedure, shortened: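 Wild-type HEK293 cells were plated 18 h at 37 C/5% CO2, pin-dosed with compound plus Ro20-1724 medium, held 30 min at room temperature, then given cAMP-d2 and anti-cAMP-cryptate; fluorescence was read after 1 h. Fifteen concentrations, triplicate.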
# [5] = target: Thyrotropin receptor (Homo sapiens) (UniProt P16473); assay: qHTS assay to identify small molecule antagonists of the thyroid stimulating hormone receptor (TSHR) signaling pathway (AID 1259385); also: nearly all actives have a fitted effect of over 20% in size; also: potency is read from the fitted curve at half-maximal effect
# Procedure, shortened: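 TSHR-HEK293 cells were plated and held 18 h at 37C/5% CO2, then given compound plus Ro20-1724 and stimulated with TSH at 1.5 ng/mL final. After 30 min at room temperature, cAMP was detected with cAMP-d2/anti-cAMP-cryptate (1 h) by fluorescence.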
# [6] = qHTS assay to identify small molecule agonists of the estrogen receptor alpha (ER-alpha) signaling pathway in the presence of an antagonist - cell viability counter screen (AID 1259386; active = well fitted curve in the direction sought with a large enough effect in the repeat runs; an effect the other way counts as inactive or inconclusive;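 also: cells exposed to compounds for 22 h at 37 °C before the viability read; nearly all actives have a fitted effect of over 30% in size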; also: potency is read from the fitted curve at half-maximal effect; as to activity change, negative = cytotoxicity: series mostly up to about 92 µM)
# Procedure, shortened: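 Cytotoxicity was measured in parallel with the ERE-luciferase agonist screen, in the same wells. The cells were VM7Luc4E2, which endogenously express ER-alpha, and treatment was with compounds plus 10.0nM ICI-182,780 for 22hr.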
# [7] = qHTS assay to identify small molecule antagonists of the progesterone receptor (PR) signaling pathway - cell viability counter screen (AID 1346798; active = well fitted curve in the direction sought with a large enough effect in the repeat runs; an effect the other way counts as inactive or inconclusive; also: nearly all actives have a fitted effect of over 50% in size; also: potency is read from the fitted curve at half-maximal effect;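 as to activity change, negative = cytotoxicity: HEK293T PR-UAS-bla cells stimulated with the agonist R5020; series mostly up to about 92 µM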)
# Procedure, shortened: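 HEK293T PR-UAS-bla, 2% charcoal-stripped FBS; 4 hr pre-plate; cpd + R5020, 16 h 37C; LiveBLAzer read first; then CellTiter-Glo 30 min RT, luminescence.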
# [8] = target: Progesterone receptor (Homo sapiens) (UniProt P06401); assay: qHTS assay to identify small molecule agonists of the progesterone receptor (PR) signaling pathway (AID 1346784); also: nearly all actives have a fitted effect of over 30% in size
# Procedure, shortened: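 Beta-lactamase reporter read-out: after 16 hr compound treatment at 37C and a further 2 hr at room temperature with LiveBLAzer B/G FRET substrate, fluorescence was measured in PR-UAS-bla HEK 293T cells grown in 2% charcoal-stripped serum.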
# [9] = target: Progesterone receptor (Homo sapiens) (UniProt P06401); assay: qHTS assay to identify small molecule antagonists of the progesterone receptor (PR) signaling pathway (AID 1346795; active = well fitted inhibition curve with a large enough effect in the signal ratio in the repeat runs, not every such curve was filed as active; the % refers to the signal ratio)
# Procedure, shortened: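 Read-out is fluorescence from the LiveBLAzer B/G FRET substrate, cleaved by a UAS-controlled beta-lactamase in PR-UAS-bla HEK293T cells after 16 hr exposure to compound plus 1 nM promegestone (final), followed by 2 hr at room temperature.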
# [10] = qHTS assay to identify small molecule agonists of the progesterone receptor (PR) signaling pathway - cell viability counter screen (AID 1346799); also: nearly all actives have a fitted effect of over 45% in size; also: potency is read from the fitted curve at half-maximal effect
# Procedure, shortened: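 Luminescence from CellTiter-Glo, added after the beta-lactamase FRET read in the same wells, gave cytotoxicity in PR-UAS-bla HEK293T cells treated with compounds for 16 hr at 37C.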
# Estrogen receptor (Homo sapiens), sequence (P03372 whole entry, looked up): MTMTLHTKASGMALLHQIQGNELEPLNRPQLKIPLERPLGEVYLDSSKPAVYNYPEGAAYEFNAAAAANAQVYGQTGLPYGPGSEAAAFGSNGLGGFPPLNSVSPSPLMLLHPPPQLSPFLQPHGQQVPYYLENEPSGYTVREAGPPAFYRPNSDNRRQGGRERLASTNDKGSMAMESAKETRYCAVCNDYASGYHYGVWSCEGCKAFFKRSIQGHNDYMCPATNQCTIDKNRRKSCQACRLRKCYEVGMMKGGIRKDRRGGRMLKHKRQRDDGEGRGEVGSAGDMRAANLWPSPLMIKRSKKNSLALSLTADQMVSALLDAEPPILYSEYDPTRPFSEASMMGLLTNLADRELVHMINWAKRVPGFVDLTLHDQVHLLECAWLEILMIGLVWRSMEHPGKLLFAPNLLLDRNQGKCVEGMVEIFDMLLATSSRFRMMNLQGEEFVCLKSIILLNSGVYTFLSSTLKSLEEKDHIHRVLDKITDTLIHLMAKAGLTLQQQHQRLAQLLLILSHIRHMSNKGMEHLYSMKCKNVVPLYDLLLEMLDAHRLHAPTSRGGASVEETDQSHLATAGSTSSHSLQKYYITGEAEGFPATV
# Androgen receptor (Homo sapiens), sequence (P10275 whole entry, looked up): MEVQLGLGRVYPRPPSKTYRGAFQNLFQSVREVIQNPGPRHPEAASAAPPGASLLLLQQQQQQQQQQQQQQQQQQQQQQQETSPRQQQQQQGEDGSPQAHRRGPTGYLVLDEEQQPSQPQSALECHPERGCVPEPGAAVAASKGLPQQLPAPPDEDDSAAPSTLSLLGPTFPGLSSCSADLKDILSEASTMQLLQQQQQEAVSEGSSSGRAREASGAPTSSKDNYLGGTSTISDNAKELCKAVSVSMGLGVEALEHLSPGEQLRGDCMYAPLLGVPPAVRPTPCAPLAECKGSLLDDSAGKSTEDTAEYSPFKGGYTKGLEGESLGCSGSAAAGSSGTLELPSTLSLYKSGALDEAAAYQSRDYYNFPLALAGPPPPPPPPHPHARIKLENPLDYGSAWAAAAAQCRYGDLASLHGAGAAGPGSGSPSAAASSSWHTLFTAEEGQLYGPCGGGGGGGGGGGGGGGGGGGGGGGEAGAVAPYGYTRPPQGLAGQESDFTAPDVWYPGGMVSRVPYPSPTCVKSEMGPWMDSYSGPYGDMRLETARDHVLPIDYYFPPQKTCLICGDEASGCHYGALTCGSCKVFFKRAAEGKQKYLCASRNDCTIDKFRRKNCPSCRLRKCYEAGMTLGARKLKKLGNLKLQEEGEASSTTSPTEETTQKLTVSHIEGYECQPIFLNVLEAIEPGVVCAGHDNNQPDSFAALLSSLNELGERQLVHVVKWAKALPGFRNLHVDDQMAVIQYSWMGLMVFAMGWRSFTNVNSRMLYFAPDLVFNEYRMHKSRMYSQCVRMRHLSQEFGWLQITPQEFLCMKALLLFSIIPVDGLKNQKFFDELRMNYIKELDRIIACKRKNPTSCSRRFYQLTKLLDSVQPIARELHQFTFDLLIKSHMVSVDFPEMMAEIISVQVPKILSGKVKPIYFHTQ
# Progesterone receptor (Homo sapiens), sequence (P06401 whole entry, looked up): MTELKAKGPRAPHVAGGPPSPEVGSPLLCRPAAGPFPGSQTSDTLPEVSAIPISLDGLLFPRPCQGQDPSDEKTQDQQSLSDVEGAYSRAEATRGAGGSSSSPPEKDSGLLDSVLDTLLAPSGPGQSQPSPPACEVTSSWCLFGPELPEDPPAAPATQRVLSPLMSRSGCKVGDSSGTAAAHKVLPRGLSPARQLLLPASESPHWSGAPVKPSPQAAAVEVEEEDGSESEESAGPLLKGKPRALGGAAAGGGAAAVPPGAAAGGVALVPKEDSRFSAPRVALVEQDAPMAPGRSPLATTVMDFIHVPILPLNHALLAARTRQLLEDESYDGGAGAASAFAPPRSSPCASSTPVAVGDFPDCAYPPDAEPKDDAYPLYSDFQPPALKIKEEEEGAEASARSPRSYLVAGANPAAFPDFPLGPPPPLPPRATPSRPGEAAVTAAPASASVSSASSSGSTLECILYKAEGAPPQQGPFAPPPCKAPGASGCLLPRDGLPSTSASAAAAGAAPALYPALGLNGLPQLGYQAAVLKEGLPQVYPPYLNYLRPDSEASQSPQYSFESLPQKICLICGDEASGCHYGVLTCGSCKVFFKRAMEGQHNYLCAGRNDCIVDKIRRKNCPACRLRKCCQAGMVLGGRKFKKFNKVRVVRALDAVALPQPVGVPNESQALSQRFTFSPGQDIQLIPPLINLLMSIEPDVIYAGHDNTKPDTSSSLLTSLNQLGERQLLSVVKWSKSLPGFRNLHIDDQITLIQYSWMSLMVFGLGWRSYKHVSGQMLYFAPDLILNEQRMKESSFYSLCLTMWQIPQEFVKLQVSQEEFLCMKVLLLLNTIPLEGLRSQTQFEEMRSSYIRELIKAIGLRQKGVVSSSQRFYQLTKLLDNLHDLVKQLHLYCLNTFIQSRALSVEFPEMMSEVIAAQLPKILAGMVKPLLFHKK
# Thyrotropin receptor (Homo sapiens), sequence (P16473 whole entry, looked up): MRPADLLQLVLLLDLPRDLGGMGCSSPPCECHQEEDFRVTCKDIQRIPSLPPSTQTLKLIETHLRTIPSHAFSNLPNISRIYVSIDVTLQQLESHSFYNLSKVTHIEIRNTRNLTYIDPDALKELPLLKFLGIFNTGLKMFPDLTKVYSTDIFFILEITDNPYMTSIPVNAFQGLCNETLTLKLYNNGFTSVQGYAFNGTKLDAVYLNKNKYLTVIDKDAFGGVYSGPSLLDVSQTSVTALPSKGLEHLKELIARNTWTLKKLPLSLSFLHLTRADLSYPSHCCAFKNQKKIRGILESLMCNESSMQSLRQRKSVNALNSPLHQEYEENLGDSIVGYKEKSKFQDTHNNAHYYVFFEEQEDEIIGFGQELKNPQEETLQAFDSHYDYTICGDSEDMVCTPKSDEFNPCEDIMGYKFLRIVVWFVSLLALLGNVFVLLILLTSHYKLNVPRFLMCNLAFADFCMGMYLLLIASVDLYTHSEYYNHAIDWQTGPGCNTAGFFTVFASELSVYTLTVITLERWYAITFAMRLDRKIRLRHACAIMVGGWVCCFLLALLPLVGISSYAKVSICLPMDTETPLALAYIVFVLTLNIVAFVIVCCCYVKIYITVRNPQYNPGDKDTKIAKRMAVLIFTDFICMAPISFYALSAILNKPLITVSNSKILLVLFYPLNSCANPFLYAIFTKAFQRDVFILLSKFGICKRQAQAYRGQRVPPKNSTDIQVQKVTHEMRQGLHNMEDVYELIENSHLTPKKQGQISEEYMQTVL
structure (smiles),measurement,setting,value
Cc1cc(F)ccc1-c1cc(N2CC[C@@H](O)[C@H]2CO)ncc1N(C)C(=O)C(C)(C)c1cc(C(F)(F)F)cc(C(F)(F)F)c1,Potency,[1],inactive
same,Potency,[2],53.6 µM (active)
same,Potency,[3],inactive
same,Potency,[4],inactive
same,Potency,[5],inactive
same,Potency,[6],inactive
same,Potency,[7],inactive
CCCCNc1ccc(NCCCC)c2c1C(=O)c1ccccc1C2=O,activation,[1],-0.623% [at 19 µM]
same,"activity change, negative = cytotoxicity",[2],15.6% [at 19 µM]
same,activation,[3],-0.833% [at 19 µM]
same,cAMP activity change,[4],"-7.38% [at 18.9 µM, hits give high values]"
same,"activity change, negative = inhibition",[5],-5.35% [at 19 µM]
same,activation,[8],0% [at 19 µM]
same,"activity change, negative = inhibition",[9],12.4% [at 18.9 µM]
same,"activity change, negative = cytotoxicity",[10],-18.3% [at 19 µM]
O=C1OCc2ccccc21,Potency,[1],inactive
same,Potency,[2],inactive
same,Potency,[3],inactive
same,Potency,[4],inactive
same,Potency,[5],inactive
same,Potency,[6],inactive
same,outcome,[8],inactive
same,Potency,[9],inactive
same,Potency,[7],inactive
same,Potency,[10],inactive
C1=CCCC1,Potency,[1],inactive
same,Potency,[2],inactive
same,Potency,[3],inactive
same,Potency,[4],inactive
same,Potency,[5],inactive
same,Potency,[7],inactive
same,Potency,[10],inactive
CCOc1nc(F)cc2nc(S(=O)(=O)Nc3c(Cl)cccc3C(=O)OC)nn12,Potency,[1],inactive
same,Potency,[2],inactive
same,Potency,[3],inactive
same,Potency,[4],inactive
same,Potency,[5],inactive
same,Potency,[6],inactive
same,outcome,[8],inactive
same,Potency,[9],inactive
same,Potency,[7],inactive
same,Potency,[10],inactive
C=CC(=O)OCC(Br)CBr (stereo unspecified),Potency,[1],inactive
same,Potency,[2],inactive
same,Potency,[3],inactive
same,Potency,[4],inactive
same,Potency,[5],inactive
same,Potency,[6],inactive
same,outcome,[8],inactive
same,Potency,[9],inactive
same,Potency,[7],inactive
same,Potency,[10],inactive
CC1=CC[C@@H](C(C)(C)O)CC1,Potency,[1],inactive
same,Potency,[2],inactive
same,Potency,[3],inactive
same,Potency,[4],inactive
same,Potency,[5],inactive
same,Potency,[6],inactive
same,outcome,[8],inactive
same,Potency,[7],inactive
same,Potency,[10],inactive
c1ccc2c(c1)-c1ccc3ccc4cccc5cc-2c1c3c45,Potency,[1],inactive
same,Potency,[2],inactive
same,Potency,[3],inactive
same,Potency,[4],inactive
same,Potency,[7],inactive
same,Potency,[10],inactive
C/C=C/C(=O)C1=C(C)C=CCC1(C)C,Potency,[1],inactive
same,Potency,[2],inactive
same,Potency,[3],inactive
same,Potency,[4],inactive
same,Potency,[5],inactive
same,Potency,[6],inactive
same,outcome,[8],inactive
same,Potency,[9],inactive
same,Potency,[7],inactive
same,Potency,[10],inactive
Cc1ccc(S(=O)(=O)C(I)I)cc1,Potency,[1],inactive
same,Potency,[2],30.6 µM (active)
same,Potency,[3],inactive
same,Potency,[4],9.69 µM (active)
same,Potency,[5],68.6 µM (active)
same,Potency,[6],68.6 µM (active)
O=C1C=CC(=O)N1c1cccc(N2C(=O)C=CC2=O)c1,Potency,[1],inactive
same,Potency,[2],68.6 µM (active)
same,Potency,[3],inactive
same,Potency,[4],inactive
same,Potency,[5],21.7 µM (active)
CCOC=C(C(=O)OCC)C(=O)OCC,Potency,[1],inactive
same,Potency,[2],inactive
same,Potency,[3],inactive
same,Potency,[4],inactive
same,Potency,[5],inactive
same,outcome,[8],inactive
same,Potency,[9],inactive
same,Potency,[7],inactive
same,Potency,[10],inactive
CSc1nnc(C(C)(C)C)c(=O)[nH]1,Potency,[1],inactive
same,Potency,[2],inactive
same,Potency,[3],inactive
same,Potency,[6],inactive
same,outcome,[8],inactive
same,Potency,[9],inactive
CCc1c(C)cc(N)c(CC)c1N,Potency,[1],inactive
same,Potency,[2],inactive
same,Potency,[3],inactive
same,Potency,[4],inactive
same,Potency,[6],inactive
same,outcome,[8],inactive
same,Potency,[9],inactive
same,Potency,[7],inactive
same,Potency,[10],inactive
Cc1ccc(C2OC[C@@H]3OC(c4ccc(C)cc4)O[C@H]([C@H](O)CO)[C@@H]3O2)cc1 (stereo partly specified),Potency,[1],inactive
same,Potency,[2],inactive
same,Potency,[3],inactive
same,Potency,[4],inactive
same,Potency,[5],inactive
same,Potency,[6],inactive
same,outcome,[8],inactive
same,Potency,[9],inactive
same,Potency,[10],inactive
CCC(=O)OC/C=C(\C)CCC=C(C)C,Potency,[1],inactive
same,Potency,[2],inactive
same,Potency,[3],inactive
same,Potency,[4],inactive
same,Potency,[5],inactive
same,Potency,[6],inactive
same,outcome,[8],inactive
same,Potency,[9],inactive
same,Potency,[7],inactive
same,Potency,[10],inactive
CN(C[C@@H](CC[N+]12CCC(C3CCCCC3)(CC1)CC2)c1ccc(Cl)c(Cl)c1)C(=O)c1cc(C(F)(F)F)cc(C(F)(F)F)c1,Potency,[1],inactive
same,Potency,[2],17.2 µM (active)
same,Potency,[3],inactive
same,Potency,[4],inactive
same,Potency,[5],inactive
same,Potency,[7],27.3 µM (active)
same,Potency,[10],13.7 µM (active)
O=C1c2ccccc2C(=O)c2c(Cl)cccc21,Potency,[1],inactive
same,Potency,[2],inactive
same,Potency,[3],inactive
same,Potency,[4],inactive
same,Potency,[5],inactive
same,Potency,[6],inactive
same,outcome,[8],inactive
same,Potency,[9],inactive
same,Potency,[7],inactive
same,Potency,[10],inactive
Cc1cc(C)c(O)c(C(C)(C)C)c1,Potency,[1],inactive
same,Potency,[2],inactive
same,Potency,[3],inactive
same,Potency,[4],inactive
same,Potency,[5],inactive
same,outcome,[8],inactive
same,Potency,[9],inactive
same,Potency,[7],inactive
same,Potency,[10],inactive
O=C1CCC(=O)N1,Potency,[1],inactive
same,Potency,[2],inactive
same,Potency,[3],inactive
same,Potency,[4],inactive
same,Potency,[5],inactive
same,outcome,[8],inactive
same,Potency,[9],inactive
same,Potency,[7],inactive
same,Potency,[10],inactive
O=C(Cl)c1ccc(Cl)cc1Cl,Potency,[1],inactive
same,Potency,[2],inactive
same,Potency,[3],inactive
same,Potency,[6],inactive
same,outcome,[8],inactive
same,Potency,[9],inactive
same,Potency,[7],inactive
same,Potency,[10],inactive
O=[N+]([O-])c1ccc(CO)cc1,Potency,[1],inactive
same,Potency,[2],inactive
same,Potency,[3],inactive
same,Potency,[6],inactive
same,outcome,[8],inactive
same,Potency,[9],inactive
same,Potency,[7],inactive
same,Potency,[10],inactive
CCOC(=O)[C@H](O)[C@@H](O)C(=O)OCC,Potency,[1],inactive
same,Potency,[2],inactive
same,Potency,[3],inactive
same,Potency,[6],inactive
same,outcome,[8],inactive
same,Potency,[9],inactive
same,Potency,[10],inactive
CCCC(=O)c1cc(O)c(O)cc1O,Potency,[1],inactive
same,Potency,[2],inactive
same,Potency,[3],inactive
same,Potency,[6],30.6 µM (active)
CCC1(C)C(=O)N(Cl)C(=O)N1Cl (stereo unspecified),Potency,[1],inactive
same,Potency,[2],inactive
same,Potency,[3],inactive
same,Potency,[4],inactive
same,Potency,[5],inactive
same,outcome,[8],inactive
same,Potency,[9],inactive
same,Potency,[10],inactive
